According to the supplement of paper PMC6555819:

Columns and labels:
Assay in all cases: PBM binding z-score (relative to random genomic background probes); higher = stronger binding; sequences stand for … in GC…GCGATTGACAGCGTAGAATGAAGG
[1] = tested on: FXR:RXRa (NR concentration 270 nM, RXRa partner concentration 90 nM)
In short: (§1)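 Binding z-scores take random background probes as their reference. They come from custom Agilent 4×180K protein-binding microarrays incubated 1 h with ligand-free nuclear receptor dimers, with antibodies against each partner (one per run) detecting binding. Scanned fluorescence was regression-normalized.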

[2] = tested on: LXRa:RXRa (NR concentration 270 nM, RXRa partner concentration 90 nM)
In short: as §1

[3] = tested on: LXRa homodimer (NR concentration 270 nM)
In short: as §1

[4] = tested on: LXRb:RXRa (NR concentration 270 nM, RXRa partner concentration 90 nM)
In short: as §1

[5] = tested on: LXRb homodimer (NR concentration 270 nM)
In short: as §1

[6] = tested on: PPARa:RXRa (NR concentration 270 nM, RXRa partner concentration 90 nM)
In short: as §1

[7] = tested on: PPARg:RXRa (NR concentration 180 nM, RXRa partner concentration 90 nM)
In short: as §1

[8] = tested on: PPARg:RXRa 270nM:90nM, anti-RXR (NR concentration 270 nM, RXRa partner concentration 90 nM)
In short: as §1

[9] = tested on: PPARg:RXRa 30nM:10nM, anti-RXR (NR concentration 30 nM, RXRa partner concentration 10 nM)
In short: as §1

[10] = tested on: PPARg:RXRa 90nM:30nM, anti-RXR (NR concentration 90 nM, RXRa partner concentration 30 nM)
In short: as §1

[11] = tested on: PPARg:RXRa DBDmut IVT, anti-RXR (DBD mutation: RXRa K156A/R161A, NR concentration 270 nM, RXRa partner concentration 90 nM)
In short: as §1

[12] = tested on: PPARg:RXRa IVT, anti-PPARg (NR concentration 270 nM, RXRa partner concentration 90 nM)
In short: as §1

[13] = tested on: PPARg DBDmut:RXRa IVT, anti-PPARg (DBD mutation: PPARg1 K132A/R137A, NR concentration 270 nM, RXRa partner concentration 90 nM)
In short: as §1

[14] = tested on: PPARg DBDmut IVT, anti-PPARg (DBD mutation: PPARg1 K132A/R137A, NR concentration 270 nM)
In short: as §1

[15] = tested on: PPARg homodimer (NR concentration 180 nM)
In short: as §1

[16] = tested on: PXR:RXRa (NR concentration 270 nM, RXRa partner concentration 90 nM)
In short: as §1

[17] = tested on: PXR homodimer (NR concentration 270 nM)
In short: as §1

[18] = tested on: RARa:RXR (NR concentration 270 nM, RXRa partner concentration 90 nM)
In short: as §1

[19] = tested on: RARa homodimer (NR concentration 270 nM)
In short: as §1

[20] = tested on: RARb:RXRa (NR concentration 270 nM, RXRa partner concentration 90 nM)
In short: as §1

| Sequence | PBM binding z-score [1] | PBM binding z-score [2] | PBM binding z-score [3] | PBM binding z-score [4] | PBM binding z-score [5] | PBM binding z-score [6] | PBM binding z-score [7] | PBM binding z-score [8] | PBM binding z-score [9] | PBM binding z-score [10] | PBM binding z-score [11] | PBM binding z-score [12] | PBM binding z-score [13] | PBM binding z-score [14] | PBM binding z-score [15] | PBM binding z-score [16] | PBM binding z-score [17] | PBM binding z-score [18] | PBM binding z-score [19] | PBM binding z-score [20] |
| --- | --- | --- | --- | --- | --- | --- | --- | --- | --- | --- | --- | --- | --- | --- | --- | --- | --- | --- | --- | --- |
| GCTTGGAGGACAAGGTCAGAGCTTTGTCCGTAGA | 1.44 | 1.7 | -0.316 | 1.03 | -0.782 | 2.48 | 0.977 | 1.88 | 0.0499 | 1.35 | 1.24 | 1.71 | -1.32 | -1.05 | 0.764 | 1.76 | -0.385 | 2.05 | -0.509 | 3.48 |
| AATCAAAGTTCAGGACGAGGTAACGTAAAGCACG | 3.75 | 4.39 | 2.25 | 2.03 | 0.58 | 3.2 | 2.07 | 2.19 | 0.724 | 1.26 | -0.649 | 0.571 | 0.569 | 0.969 | 1.98 | 2.9 | 1.19 | 2.55 | 1.39 | 4.19 |
| CCTACTTGGCCAAAGGTCATTGATTCCAATGCTC | 5.47 | 5.24 | 4.8 | 5.11 | 1.42 | 5.78 | 9.42 | 8.35 | 8.32 | 9.45 | 2.53 | 4.83 | 0.228 | 0.876 | 3.67 | 5.46 | 2.07 | 5.85 | 1.65 | 4.57 |
| AGAATGAGGTTAAGATCAGGAAAACAGAATACAT | 2.16 | 1.98 | -0.0642 | 1.77 | -0.122 | 3.76 | 2.48 | 2.46 | 1.03 | 1.72 | 2.5 | 2.67 | 1.33 | 0.813 | 0.0242 | 1.08 | 0.189 | 1.93 | 0.732 | 1.9 |
| GGAACGAGGGCAGGTTGATAGCAGAGTTTGATGG | 0.204 | 0.00952 | -0.393 | 0.00491 | -0.45 | 0.686 | 0.674 | 0.307 | -0.182 | 0.0591 | 2.17 | 1.68 | -0.931 | -0.47 | 0.542 | 0.273 | 0.636 | 0.164 | 0.17 | 1.87 |
| GGAACGAGGGCATTCGAGATGATAGCATGGCGAT | 0.866 | 0.444 | -0.191 | -0.035 | -0.591 | 1.38 | 1.36 | 0.68 | 0.253 | 0.521 | 2.56 | 2.34 | -0.145 | -0.476 | -0.199 | 0.623 | 0.0214 | 0.232 | -0.236 | 1.72 |
| CTCGAAAGGTCGGTTGTGGTGAGTATACGGATAA | 2.01 | 1.54 | 0.263 | 1.67 | 0.416 | 2.29 | 0.242 | 0.949 | -0.0875 | 0.394 | 0.261 | 0.611 | -0.0487 | 0.467 | 1.3 | 1.13 | 0.427 | 1.81 | 1.01 | 3.03 |
| TAGCATAGGTCAGATCGGGCCAGTATACGCTATA | 3.66 | 2.95 | -0.198 | 2.08 | -0.138 | 3.38 | 1.65 | 1.67 | 0.311 | 1.05 | -0.136 | 0.798 | -0.196 | -0.529 | 0.679 | 2.5 | -0.583 | 2.5 | -0.285 | 3.37 |
| CGTCCAAGGTCATAGGTGGTCAGTGAAGACAGAT | 7.11 | 5.63 | 1.51 | 4 | 0.409 | 5.57 | 5.44 | 5.25 | 2.42 | 4.36 | 2.96 | 3.73 | 0.259 | -0.648 | 2.54 | 4.5 | 1.58 | 5 | 1.26 | 4.89 |
| TCATATAGGTAAAGTTGAAAGTCGAACGATATGA | 0.231 | 0.886 | -0.186 | 0.68 | -0.123 | 2.11 | 1.9 | 3.23 | 3.72 | 3.52 | 3.68 | 2.66 | 1.6 | 1.18 | 0.5 | 0.661 | 0.0596 | 0.908 | 0.307 | 1.08 |
| AGTCAAGGTTCAGGACGAGGTAACGTAAAGCACG | 2.68 | 1.82 | 0.192 | 1.05 | -0.0826 | 2.34 | 1.97 | 2.16 | 0.624 | 1.34 | -0.591 | 0.701 | -0.373 | 0.579 | 0.61 | 1.35 | 0.133 | 1.95 | 0.0883 | 2.38 |
| TCATATAGGTAAATGGTGAAAGTCGGTGTGGTAA | 0.818 | 1.03 | 0.217 | 0.846 | -0.047 | 1.6 | 1.54 | 3.44 | 4.15 | 3.96 | 3.92 | 2.4 | 0.569 | 0.625 | 1.49 | 0.445 | 0.609 | 0.554 | 1.52 | 0.243 |
| CCTATTAGTTGACCATAAGGGAAACCGAAGCTCG | 0.0135 | 0.118 | 0.818 | 0.349 | 0.904 | 0.126 | 0.419 | 0.639 | 0.332 | 0.381 | 0.672 | 0.217 | 0.925 | 1.02 | 2.22 | 0.326 | 0.761 | 0.517 | 2.53 | 0.497 |
| ATCGTAAGGTCGACGAGGTGAGTATACACCGTTT | 3.07 | 1.79 | -0.0992 | 1.66 | 0.155 | 3.03 | 1.36 | 1.25 | 0.685 | 0.918 | 0.226 | 1.61 | 0.856 | 0.0648 | 0.926 | 2.17 | 0.476 | 2.39 | 0.139 | 3.08 |
| ATATGCAGGTTACATCCGGGTCATTCAGGCTATG | 2.7 | 4.82 | 0.974 | 2.99 | 0.382 | 3.53 | 2.58 | 2.61 | 0.935 | 1.49 | 3.86 | 4.01 | 0.813 | 1.04 | 1.59 | 3.71 | 1.94 | 3.45 | 0.262 | 2.34 |
